From PubChem BioAssay AID434973 (Sanford-Burnham Center for Chemical Genomics, 2010) come the findings set out here.

Each structure is given as a SMILES string. The whole screen tested about 330,000 compounds, of which about 4,900 (1.5%) were called active. What follows is part of a selection rich in actives, with near analogues and random picks from the rest. A number with no mark means an inactive call.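 How the source made its calls: active means inhibition above about 50% at the single test dose (limit read from the data); inactive means the rest.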

The assay deals with Sentrin-specific protease 7 (Homo sapiens) (UniProt Q9BQF6). Briefly: blockers of human SENP7 peptidase activity – biochemical, luminescence, uHTS, primary screen (AID 434973).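 Further: plate controls were DMSO with enzyme for no effect and no enzyme buffer wells for full effect.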 Conditions: recombinant SENP7, Z-RLRGG-aminoluciferin luminescence, 40 min; at 5 µM; hits give high values.
With `CC1CCCCC1NC(=O)COC(=O)Cc1ccc(Br)cc1` (stereo unspecified), the inhibition is 0.5%.

Take `O=C(Nc1ccc(-c2nnc(-c3ccccc3)o2)cc1)C1CCCO1` (stereo unspecified): the inhibition was 60.2% (active).

In the case of `COc1ccc(C(=O)Nc2ccc3nc(N4CCCCC4)cc(C)c3c2)cc1OC`, the inhibition is -1.83%.

As for `c1ccc(-c2cc(-c3ccccc3)[nH]n2)cc1`, the inhibition is 54.4% (active).

On to `Cc1noc(C)c1C(=O)NCCc1ccc(S(N)(=O)=O)cc1`, for which the inhibition is 10.1%.

On to `COC(=O)c1ccc(NC(=O)CSc2nnc(Cc3cccn3C)n2-c2ccc(F)cc2)cc1`, for which the inhibition was 9.96%.

As for `COc1cc(/C=C(\C#N)c2nc3ccccc3[nH]2)ccc1O`, the inhibition is 93.7% (active).

As for `CN(Cc1nc2ccccc2s1)C(=O)c1ccc(F)cc1`, the inhibition is 0.624%.

With `Cn1nc(-c2ccccc2)c(-c2nc(-c3ccc(Cl)cc3)no2)c1Cl`, the inhibition is 1.67%.

In the case of `Cc1cc(NC(=O)C(C)N2C(=O)c3ccccc3S2(=O)=O)no1` (stereo unspecified), the inhibition is 3.21%.

`Cn1c(Nc2cccc(Cl)c2)nc2ccccc21`: the inhibition is 4.17%.

Take `CCCn1c(N)c(C(=O)CSc2nnc(-c3cccnc3)n2-c2ccc(C)cc2C)c(=O)[nH]c1=O`: the inhibition is 2.06%.

For `Cc1nn2cc(-c3ccc(Cl)cc3)cnc2c1Br`, the inhibition was 88.2% (active).

Consider `O=C(COc1ccccc1O)NC1CCCC1`, for which the inhibition was -1.19%.

Turning to `COCc1nnc(NC(=O)c2ccc3c(c2)OCO3)s1`, the inhibition is 12.1%.

On to `COc1ccccc1-n1c(-c2cc(-c3ccco3)[nH]n2)n[nH]c1=S`, for which the inhibition is 2.77%.

In the case of `CCc1noc(C)c1C(=O)N1CCN(S(=O)(=O)c2cccc(C(F)(F)F)c2)CC1`, the inhibition was 0.961%.

Consider `COC(=O)c1ccc(COc2ccc(C#N)cc2)o1`, for which the inhibition is 0.574%.

On to `N/C(=N\OC(=O)/C=C/c1ccccc1)c1ccc(Br)cc1`, for which the inhibition is 9.06%.

Regarding `O=C(NCc1ccccn1)c1c(O)c2c([nH]c1=O)CCCC2`, the inhibition is 53.8% (active).

On to `Cn1cccc1C(=O)OCC(=O)NCCc1ccccc1`, for which the inhibition is -5.93%.

As to `O=[N+]([O-])c1cc(C(F)(F)F)ccc1NN=C1CCCC1`, the inhibition is 5.78%.

For the molecule `COc1ccc(C(=O)n2nc(C)c(Br)c2C)cc1OC`, the inhibition was 0.64%.

As to `Brc1ccc2nc(N3CCCC3)sc2c1`, the inhibition was 93.4% (active).

For the molecule `O=C(Nc1ccccc1)Nc1nc2ccccc2s1`, the inhibition was 66% (active).

For `Cc1noc(C)c1COc1ccc(C(=O)NCCOc2ccccc2)cc1`, the inhibition is -6.96%.

Take `Cc1ccc(-n2nc(-c3ccco3)cc2C(=O)NCc2cccnc2)cc1`: the inhibition was 0.29%.

On to `C/C(=N\Nc1nncc2ccccc12)c1ccc(Cl)c([N+](=O)[O-])c1`, for which the inhibition is 5.32%.

With `COc1ccc(/C=C/c2noc(-c3ccccc3OC(C)=O)n2)cc1`, the inhibition is 87.9% (active).

On to `COc1cc(NC(=O)CCS(=O)(=O)c2ccc3c(c2)oc(=O)n3C)cc(OC)c1`, for which the inhibition was 1.53%.

Consider `CSc1nc(C)nc(C2CC2)c1C#N`, for which the inhibition is -2.65%.

For `COc1ccc(/C=C2\CCc3ccccc3C2=O)c(OC)c1OC`, the inhibition was -0.625%.

`Cc1ccc(OCC(=O)N2CCN(S(=O)(=O)c3ccc(Cl)s3)CC2)cc1C`: the inhibition is 8.22%.

As for `CCCc1cc(C(=O)Nc2ccc(Cl)cn2)cs1`, the inhibition is 76.6% (active).

For `CCC(=O)NC(Nc1cc(C)ccn1)(C(F)(F)F)C(F)(F)F`, the inhibition was 98.5% (active).

For `COc1ccc2[nH]c(C(=O)Nc3ccccc3Cl)cc2c1`, the inhibition was 6.38%.

In the case of `COc1ccc(C2CC(=O)C=C(NCC3CCCO3)C2)cc1` (stereo unspecified), the inhibition is 5.59%.

In the case of `O=c1oc2cc(O)ccc2cc1-c1ccc(F)cc1`, the inhibition was 100% (active).

As for `O=C(NC1CCCC1)C(c1ccccn1)N(C(=O)c1csnn1)C1CCCC1` (stereo unspecified), the inhibition is 4.87%.

Consider `Cc1cc2oc(=O)cc(CN3CCN(S(=O)(=O)c4cccs4)CC3)c2cc1C(C)C`, for which the inhibition is 8.53%.

In the case of `COc1ccccc1NC(=O)c1ccc(N2CC3CC(C2)c2cccc(=O)n2C3)c(NC(=O)c2cccnc2)c1` (stereo unspecified), the inhibition is 70.4% (active).

`CCn1ccnc1CN(C)C(=O)c1cc(COc2ccc(Cl)cc2OC)on1`: the inhibition was 5.22%.

For `COc1cc(C(=O)NCc2nnc(SCC(=O)Nc3nc4ccc(C)cc4s3)o2)cc(OC)c1OC`, the inhibition was 3.97%.

Consider `COc1ccc(C(=O)O/N=C(\N)c2ccccn2)cc1[N+](=O)[O-]`, for which the inhibition is 10.4%.

On to `CN(C)c1nnnn1-c1ccc(Cl)cc1`, for which the inhibition is -4.93%.

As for `CC(OC(=O)CN1C(=O)c2ccccc2C1=O)C(=O)c1ccccc1` (stereo unspecified), the inhibition is 5.15%.

With `COc1ccc(CCNC(=O)C(=O)NCC2OCCN2S(=O)(=O)c2ccc(OC)c(C)c2)cc1` (stereo unspecified), the inhibition is 2.59%.

Consider `CC1CCN(C(=O)C2CCN(S(=O)(=O)N3CCC4(CC3)OCCO4)CC2)CC1`, for which the inhibition was 6.94%.

On to `COc1cc(Cl)c(C)cc1NC(=O)CN1CCCCCC1`, for which the inhibition is 7.89%.

On to `Cc1ccc2nc(/C(C#N)=C\c3ccc(OC(=O)c4cccs4)cc3)[nH]c2c1`, for which the inhibition is -1.03%.

`Cc1ccc2cc(/C=N/Nc3ccc(C(=O)O)cc3)c(Cl)nc2c1`: the inhibition is -6.79%.

With `O=c1onc(-c2c(F)cccc2F)n1-c1ccccc1Cl`, the inhibition is -2.38%.

With `CC1CN(/C=C/C(=O)C(F)(F)F)CC(C)O1` (stereo unspecified), the inhibition is 1.13%.

`Cc1ccc(S(=O)(=O)Nc2nc3ccccc3nc2N2CCc3ccccc3C2)cc1`: the inhibition was 86.2% (active).

With `O=C(O)C1=CCCN(CCON=C(c2ccccc2)c2ccccc2)C1`, the inhibition is 1.76%.

Consider `O=c1c(-c2ccccc2)cnc2n1CCS2`, for which the inhibition was 4.7%.

In the case of `CN(C)CCCN(C(=O)c1ccc(S(=O)(=O)N2CCCCCC2)cc1)c1nc2cc3c(cc2s1)OCCO3`, the inhibition is 4.88%.

As to `O=C(NN=Cc1ccc(N2CCOCC2)cc1)c1cc2ccccc2cc1O`, the inhibition was 4.23%.

`O=C(COC(=O)CNS(=O)(=O)c1ccc(F)c(F)c1F)NC1CCCC1`: the inhibition was 4.55%.

Take `Nc1ccc(N=Nc2ccccc2Cl)c(N)n1`: the inhibition was 82.3% (active).

Take `CSc1nsc(NC(=O)Nc2ccccc2)n1`: the inhibition is 34.9%.

Turning to `COC(=O)c1ccc(NC(=O)Nc2ccc(C)cc2)cc1`, the inhibition was -0.387%.

In the case of `N/C(=N\OC(=O)c1ccc2c(c1)OCO2)c1ccc(Br)cc1`, the inhibition is 71.1% (active).

`[O-][N+]12CCCCC1CCCC2CO` (stereo unspecified): the inhibition is 5.46%.

For the molecule `Cc1ccc(S(=O)(=O)N2CCN(c3ncnc4ccccc34)CC2)cc1`, the inhibition was 0.743%.

Regarding `Cc1ccc(CN2CCN(/N=C/c3cccnc3)CC2)c(C)c1`, the inhibition is 4.31%.

As to `O=C(Nc1ccc(S(=O)(=O)N2CCCCC2)cc1)C1CCN(C(=O)c2ccc(F)cc2)CC1`, the inhibition is -13.9%.

As to `CC(=O)c1cccc(NC(=O)COc2ccc(S(=O)(=O)N3CCOCC3)cc2)c1`, the inhibition was 3.63%.

`CCNc1nc(N)nc(-c2cc(Cl)ccc2OC)n1`: the inhibition is 3.35%.

Turning to `COc1ccc(C(=O)Nc2ccccc2C(=O)N/N=C/c2ccccc2OC)cc1`, the inhibition was 64.8% (active).

For `COc1cccc(C(=O)Nc2nnc(S(=O)(=O)N3CCCCC3)s2)c1`, the inhibition is 11.4%.

In the case of `O=C(O)/C=C/C(=O)NNc1ccc([N+](=O)[O-])cc1`, the inhibition is 81.7% (active).

In the case of `COc1cc(NC(=O)c2cncc(-c3ccc(C#N)cc3)c2)cc(C(=O)Nc2cccc(C(F)(F)F)c2)c1`, the inhibition is -7.54%.

As to `CNC(=O)c1c(NC(NC(=O)c2ccco2)C(=O)c2ccc(Cl)cc2)sc2c1CCCC2` (stereo unspecified), the inhibition is 3.25%.

For `O=C(COC(=O)c1ccc(O)cc1)Nc1nccs1`, the inhibition was -6.7%.

As for `Cc1cc(=O)[nH]c(S)c1C#N`, the inhibition was 7.81%.

As for `CCOc1ccc(NC(=O)N2CC=C(n3c(=O)[nH]c4ccccc43)CC2)cc1`, the inhibition was 4%.

Consider `COc1ccc(NS(=O)(=O)c2cc(C(=O)Nc3ccccc3C(=O)O)ccc2C)cc1`, for which the inhibition was 9.65%.

Regarding `O=C(CCn1ccc([N+](=O)[O-])n1)Nc1nccs1`, the inhibition is 0.106%.

For the molecule `O=C(Nc1cccc(C(=O)N2CCCC2)c1)c1ccccc1`, the inhibition was -13%.

Consider `COc1ccc(/C=C2/S/C(=N/N=C3\CC4CCC3(C)C4(C)C)NC2=O)cc1` (stereo unspecified), for which the inhibition is -4.16%.

In the case of `Clc1ccc(-c2csc(-c3ccncc3)n2)cc1`, the inhibition is -6.3%.

For the molecule `CC[N+](C)(CC)CCC[n+]1c(-c2ccccc2)c2cc(N)ccc2c2ccc(N)cc21`, the inhibition was 96.3% (active).

As to `O=C(c1ccc(CS(=O)(=O)c2ccccc2)o1)N1CCN(c2ccccc2)CC1`, the inhibition was -0.219%.

For the molecule `O=C(Nc1ccc(Cl)cc1)Nc1ccc(C(=O)N2CCOCC2)cc1`, the inhibition is 11.1%.

For `Nc1ccc(-c2nnc(-c3ccc(-c4ccccc4)cc3)o2)cc1`, the inhibition was 70.3% (active).

On to `CCOC(=O)C1=NNC2(c3ccc(Cl)cc3)C(=O)N(c3cc(C)cc(C)c3)C(=O)C12` (stereo unspecified), for which the inhibition is 6.05%.

Turning to `CNC(=S)Nc1ccc([N+](=O)[O-])cc1`, the inhibition is -6.08%.

For the molecule `CCCn1c(CCNc2nc(-c3ccc(OC)cc3)cs2)nc2ccccc21`, the inhibition is 0.961%.

For `O=[N+]([O-])c1cc(S(=O)(=O)CCCN2CCOCC2)ccc1F`, the inhibition is -6.87%.

As to `CCO[C@@H]1OC(C(=O)NC2CC2)=C[C@H](C)[C@H]1CCCO`, the inhibition is 6.12%.

Regarding `CCNC(=S)N1CCC(c2nc3cc(C)c(C)cc3[nH]2)CC1`, the inhibition was 1.02%.

Take `O=C(Oc1ccccc1)Oc1ccc2c(c1)oc(=O)c1ccccc12`: the inhibition was 11.6%.

Take `CN(C(=O)Nc1ccc(Cl)cc1)n1cnc2ccccc2c1=O`: the inhibition is -9.71%.

In the case of `COc1cc(/C=N/Nc2nc3ccccc3s2)ccc1O`, the inhibition is 81.9% (active).

For `O=C(Nc1nnc(-c2ccccc2)o1)c1cccc(S(=O)(=O)N2CCOCC2)c1`, the inhibition is -5.26%.

For orientation: inhibition means the drop in the measured response relative to a control, in per cent.
